Screens as filed in PubChem BioAssay.
Only a selection was taken, and hits are over-represented in it overall.
VCAM1 pot: enhances TNF alpha induced VCAM1 expression in HUVEC; activation, % at 2 µM; HUVEC TNFa-stimulated VCAM-1 immunofluorescence, high-content imaging; scaled per plate to unstimulated/TNFa-only wells; hit rate 0.19% among 93,000;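 active = activation above the screen mean plus 3 SD, with well images confirming the hit on visual review, cut at about 28% in these data, passing the limit was not always enough; inconclusive = activation above that limit but images do not confirm it; inactive = activation not above that limit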;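 note: signal is the number of cytoplasmic VCAM-1 stained grains per positive cell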
VCAM1 pot conf: enhancers of VCAM1 induction in HUVEC – imaging, triplicate retest, confirmation; shares compounds with VCAM1 pot; HUVEC TNFa-stimulated VCAM-1 immunofluorescence imaging; activation, % at 2 µM; 230 tested, under 10 active;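 active = activation above 30% in triplicate retests at 2 µM, then confirmed by visual review of the well images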
Of the large screens only hits and unclear results are named; the others gave an inactive call (follow-up assays come after a bar, where shown).

O=C(NCC1COc2ccccc2O1)C1CCN(S(=O)(=O)c2cccc3nsnc23)CC1 (stereo not given)	none
COc1ccccc1C(=O)Nc1cccc(SC)c1	VCAM1 pot 51 | VCAM1 pot conf inactive
Cc1ccccc1OCCNc1ccc(C(F)(F)F)cc1[N+](=O)[O-]	none
CCOC(=O)C1=NN(c2ccccc2C)C2=NC(C)=C(C(=O)OC)C(c3cccs3)N12 (stereo not given)	none
Cc1cc(C)nc(N(C#N)CN2C(=O)c3ccccc3S2(=O)=O)n1	none
CC1CCCC(NC(=O)COC(=O)c2ccc3ccccc3n2)C1C (stereo not given)	none
Cc1ccc(Cc2nnc3n(-c4ccccc4)nc(C(=O)c4ccccc4)n3c2=O)cc1	none
COc1ccc(CN(CC(=O)NCC2CCCO2)C(=O)CNS(=O)(=O)c2ccc(C)cc2)cc1 (stereo not given)	none
O=C(Nc1ccccc1)N(CCN1CCOCC1)Cc1ccccc1F	none
c1nc(N2CCOCC2)c2sc3nc(N4CCOCC4)c4c(c3c2n1)CCCC4	none
Cc1n[nH]c(=S)c2nn(-c3ccccc3F)c(C)c12	VCAM1 pot 55 | VCAM1 pot conf inactive
Cc1cc(NC(=O)C2CCN(S(=O)(=O)Cc3ccccc3)CC2)ccc1-n1cnnn1	none
Cn1c(=O)c2c(ncn2CC(=O)Nc2nc3ccc(F)cc3s2)n(C)c1=O	none
O=S(=O)(NCCc1ccncc1)c1cc(Br)ccc1F	none
CCOC(=O)N1CCN(C(=O)C2CCC(CNS(=O)(=O)c3ccccc3)CC2)CC1 (stereo not given)	none
c1ccc(-n2ncc3c(NCc4ccco4)ncnc32)cc1	none
CCc1ccc(Nc2oc(C)cc(=O)c2C(C)=O)cc1	none
CCN1C(=O)C2C(C1=O)N1C(c3ccccc3)C3C(=O)N(CC)C(=O)C3N1C2c1ccccc1 (stereo not given)	none
CC1CCN(C(=S)c2ccccc2O)CC1	none
CCN(CC)S(=O)(=O)c1ccc(C(=O)NCCCN=C2NS(=O)(=O)c3ccccc32)cc1	none
O=C(Nc1ccc(N2CCN(C(=O)c3ccco3)CC2)c(Cl)c1)c1cc2ccccc2o1	VCAM1 pot inconclusive | VCAM1 pot conf inactive
Cc1cc(C)c2c(n1)sc1c(N3CCN(CCO)CC3)ncnc12	VCAM1 pot inconclusive | VCAM1 pot conf inactive
Cc1ccc(S(=O)(=O)NC(=O)NCc2ccc(Cl)cc2)cc1	none
CCc1cccc(OCCCCN(CC)CC)c1	none
CN1CCN(c2ncccc2S(=O)(=O)N2CCCCC2)CC1	none
CCOC(=O)CN1C(=O)C(=O)c2cccc(C)c21	none
CCOCCCNC(=O)C(NC(=O)c1ccc(=O)[nH]c1)c1ccccc1 (stereo not given)	none
CC(=O)c1cccc(NC(=O)c2ccc(S(=O)(=O)N3CCCCC3)cc2)c1	none
Cc1ccc(NC(=O)CCN2C(=O)CSC2=O)cc1	none
O=C(COc1ccccc1)n1nc(-c2ccc(Cl)cc2)nc1NCc1ccco1	none
COc1ccc(OCCOC(=O)c2cccc(-n3cnnn3)c2)cc1	none
Cc1ccc2c(c1)-c1ccccc1S(=O)(=O)N2	VCAM1 pot 32 | VCAM1 pot conf inactive
COc1ccc(CSc2nnnn2C)cc1F	none
N#Cc1cc(Oc2ccccc2)c(-n2nnc3ccccc32)cc1C#N	none
CC1C(=O)CC(c2ccccc2)NC1c1ccccc1 (stereo not given)	none
Cc1cc(S(=O)(=O)N2CCCC2)ccc1OCC(=O)NCc1ccco1	none
CS(=O)(=O)N(CC(=O)N1CCN(c2ccccc2F)CC1)c1cc(C(F)(F)F)ccc1Cl	none
CCC1CCc2c(sc(NC(=O)CSc3nc(-c4ccco4)cc(C(F)(F)F)n3)c2C#N)C1 (stereo not given)	none
CC1CC(C)CN(c2nc3c(c(=O)n(C)c(=O)n3C)n2C)C1 (stereo not given)	none
O=C(NC12CC3CC(CC(C3)C1)C2)c1cncc(O)c1	none
Cc1nc(SCC#N)c2c(C)c(C)sc2n1	none
CCOC(=O)N1CCN(/C=C(\C#N)c2nc3ccccc3s2)CC1	none
c1ccc(COc2ccc(OCCCCN3CCCCC3)cc2)cc1	VCAM1 pot 38 | VCAM1 pot conf inactive
COc1ccccc1C(=O)Nc1ccc2c(c1)nc(CN1CCN(C(C)=O)CC1)n2C	none
CN(C)C(=O)c1ccccc1-c1ccccc1	none
